Test results reported in PubChem BioAssay (Tox21).
Calls of active or inactive are those of the source. Where a call stands in place of a potency, no number is given. Unless noted, calls follow the shape of the dose curve; as a rule, active = well fitted curve in the direction sought with a large enough effect in the repeat runs; inconclusive = weak or mixed curves; inactive = no such curve, though single readings can be large; an effect the other way counts as inactive or inconclusive.

Assays:
[1] = qHTS assay to identify small molecule antagonists of the glucocorticoid receptor (GR) signaling pathway - cell viability counter screen (AID 720693); also: nearly all actives have a fitted effect of over 55% in size; also: potency is read from the fitted curve at half-maximal effect
[2] = qHTS assay to identify small molecule antagonists of the androgen receptor (AR) signaling pathway - cell viability counter screen (AID 743033; also: nearly all actives have a fitted effect of over 45% in size; also: potency is read from the fitted curve at half-maximal effect)
[3] = qHTS assay to identify small molecule antagonists of the androgen receptor (AR) signaling pathway using the MDA cell line - cell viability counter screen (AID 743041; also: nearly all actives have a fitted effect of over 45% in size; also: potency is read from the fitted curve at half-maximal effect)
Procedure, shortened: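 Viability counter screen run alongside the AR antagonist reporter: cells seeded 5 h before compound, R1881 added, 16 h incubation at 37C without CO2, fluorescent CellTiter-Fluor signal quantified.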

[4] = qHTS assay to identify small molecule antagonists of the thyroid receptor (TR) signaling pathway - cell viability counter screen (AID 743064); also: nearly all actives have a fitted effect of over 50% in size; also: potency is read from the fitted curve at half-maximal effect
Procedure, shortened: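 Same-well viability check: GH3.TRE-Luc cells stimulated with 1 nM T3 alongside test compound for 23.5 h, followed by CellTiter-Fluor fluorescence.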

[5] = qHTS assay to identify small molecule antagonists of the thyroid receptor (TR) signaling pathway (AID 743065); also: nearly all actives have a fitted effect of over 55% in size; also: potency is read from the fitted curve at half-maximal effect
Procedure, shortened: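 GH3.TRE-Luc rat pituitary cells carrying two TR response elements driving luciferase were plated for 4 h, given compound plus 1 nM T3 (final), and incubated 23.5 h at 37 C. ONE-Glo luminescence measured reporter inhibition; CellTiter-Fluor fluorescence tracked cytotoxicity.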

[6] = tested on: thyroid hormone receptor (rat, GH3 cells); assay: qHTS assay to identify small molecule agonists of the thyroid receptor (TR) signaling pathway (AID 743066; calls by dose curve)
[7] = qHTS assay to identify small molecule antagonists of the estrogen receptor alpha (ER-alpha) signaling pathway - cell viability counter screen (AID 743074; calls by dose curve;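 also: HEK293 cells carrying ER-alpha-UAS-bla reporter stimulated with 17beta-estradiol; nearly all actives have a fitted effect of over 45% in size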; also: potency is read from the fitted curve at half-maximal effect)
[8] = qHTS assay to identify small molecule antagonists of the estrogen receptor alpha (ER-alpha) signaling pathway using the BG1 cell line - cell viability counter screen (AID 743081);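 also: compound given together with 17beta-estradiol as the ER stimulus; nearly all actives have a fitted effect of over 45% in size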; also: potency is read from the fitted curve at half-maximal effect
[9] = target: Aromatase (Homo sapiens) (UniProt P11511); assay: qHTS assay to identify aromatase inhibitors (AID 743083); also: nearly all actives have a fitted effect of over 55% in size; also: potency is read from the fitted curve at half-maximal effect
[10] = qHTS assay for identifying genotoxic compounds that show differential cytotoxicity against isogenic chicken DT40 cell lines with known DNA damage response pathways - Rev3 mutant cell line (AID 743014); also: nearly all actives have a fitted effect of over 55% in size; also: potency is read from the fitted curve at half-maximal effect
[11] = target: Estrogen receptor (Homo sapiens) (UniProt P03372); assay: qHTS assay to identify small molecule agonists of the estrogen receptor alpha (ER-alpha) signaling pathway (AID 743075; calls by dose curve; also: potency is read from the fitted curve at half-maximal effect)
[12] = target: Estrogen receptor (Homo sapiens) (UniProt P03372); assay: qHTS assay to identify small molecule agonists of the estrogen receptor alpha (ER-alpha) signaling pathway using the BG1 cell line (AID 743079); also: nearly all actives have a fitted effect of over 20% in size; also: potency is read from the fitted curve at half-maximal effect
[13] = qHTS assay to identify small molecule antagonists of the estrogen receptor alpha (ER-alpha) signaling pathway using the BG1 cell line (AID 743080; calls by dose curve;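 also: BG1 cells stimulated with 17beta-estradiol alongside compound; nearly all actives have a fitted effect of over 25% in size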; also: potency is read from the fitted curve at half-maximal effect)
Procedure, shortened: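 BG1-Luc-4E2 cells (endogenous full-length ER-alpha, 4xERE luciferase) hormone-starved 5 days in charcoal-stripped FBS, plated 4,000/well for 24 h, then compound plus 17beta-estradiol for 21.5 h at 37 C; ONE-Glo luminescence read.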

[14] = qHTS assay for identifying genotoxic compounds that show differential cytotoxicity against isogenic chicken DT40 cell lines with known DNA damage response pathways - Rad54/Ku70 mutant cell line (AID 743015); also: nearly all actives have a fitted effect of over 60% in size; also: potency is read from the fitted curve at half-maximal effect
[15] = qHTS assay for identifying genotoxic compounds that show differential cytotoxicity against isogenic chicken DT40 cell lines with known DNA damage response pathways - wild type cell line (AID 743012); also: nearly all actives have a fitted effect of over 60% in size; also: potency is read from the fitted curve at half-maximal effect
Procedure, shortened: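 Parental DNA repair-proficient DT40 cells, 300 per well, were pre-incubated ~0.5 h at 37 C/5% CO2, pin-dosed with compounds in DMSO, then incubated 40 h. Viability was read as CellTiter-Glo luminescence after 30 min at room temperature.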

[16] = target: Androgen receptor (Homo sapiens) (UniProt P10275); assay: qHTS assay to identify small molecule agonists of the androgen receptor (AR) signaling pathway using the MDA cell line (AID 743040; also: nearly all actives have a fitted effect of over 20% in size)
Procedure, shortened: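 Luminescence from ONE-Glo, read after 30 min at room temperature, reflects MMTV-driven luciferase in MDA-kb2 cells (AR- and GR-responsive). Treatment lasted 16 h at 37C, 0% CO2.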

[17] = target: Androgen receptor (Homo sapiens) (UniProt P10275); assay: qHTS assay to identify small molecule antagonists of the androgen receptor (AR) signaling pathway using the MDA cell line (AID 743042; also: nearly all actives have a fitted effect of over 55% in size; also: potency is read from the fitted curve at half-maximal effect)
Procedure, shortened: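 MDA-kb2 cells (human breast carcinoma, stably carrying an MMTV-luciferase reporter responsive to AR and GR) were plated at 3,000 cells/well and preincubated 5 hr at 37C, then given compound plus R1881 agonist for 16 h. ONE-Glo luminescence was read.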

[18] = target: Androgen receptor (Homo sapiens) (UniProt P10275); assay: qHTS assay to identify small molecule agonists of the androgen receptor (AR) signaling pathway (AID 743036; active = well fitted activation curve with a large enough effect in the signal ratio in the repeat runs, with a control signal flat, not every such curve was filed as active; inconclusive = weak or mixed curves, or effect the other way; inactive = no such curve, though single readings can be large or run the other way; the % refers to the signal ratio)
Procedure, shortened: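 Agonist activity was scored by beta-lactamase reporter fluorescence in stably transfected HEK293 cells exposed to compounds for 16 h at 37C and 5% CO2. Substrate loading took 2 h at room temperature.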

[19] = target: Estrogen receptor (Homo sapiens) (UniProt P03372); assay: qHTS assay to identify small molecule antagonists of the estrogen receptor alpha (ER-alpha) signaling pathway (AID 743069; active = well fitted curve in the direction sought with a large enough effect in the signal ratio in the repeat runs, not every such curve was filed as active; inconclusive = weak or mixed curves, or effect the other way; inactive = no such curve, though single readings can be large or run the other way; the % refers to the signal ratio)
Procedure, shortened: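 Estradiol-stimulated ER-alpha-UAS-bla HEK293 cells, 18 hr compound exposure at 37C. LiveBLAzer B/G substrate, 2 hr RT, fluorescence read.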

[20] = target: Androgen receptor (Homo sapiens) (UniProt P10275); assay: qHTS assay to identify small molecule antagonists of the androgen receptor (AR) signaling pathway (AID 743035; active = well fitted inhibition curve with a large enough effect in the signal ratio in the repeat runs, not every such curve was filed as active; inconclusive = weak or mixed curves, or effect the other way; inactive = no such curve, though single readings can be large or run the other way; the % refers to the signal ratio)
Procedure, shortened: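 HEK293 cells stably carrying a UAS-driven beta-lactamase reporter (AR-UAS-bla GripTite) were plated for 4 h at 37C, then given compound and the agonist R1881 and incubated 16 h. Reporter activity was read by LiveBLAzer B/G FRET fluorescence after 2 h at room temperature.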

Chain of Aromatase (Homo sapiens) (P11511 whole entry, looked up): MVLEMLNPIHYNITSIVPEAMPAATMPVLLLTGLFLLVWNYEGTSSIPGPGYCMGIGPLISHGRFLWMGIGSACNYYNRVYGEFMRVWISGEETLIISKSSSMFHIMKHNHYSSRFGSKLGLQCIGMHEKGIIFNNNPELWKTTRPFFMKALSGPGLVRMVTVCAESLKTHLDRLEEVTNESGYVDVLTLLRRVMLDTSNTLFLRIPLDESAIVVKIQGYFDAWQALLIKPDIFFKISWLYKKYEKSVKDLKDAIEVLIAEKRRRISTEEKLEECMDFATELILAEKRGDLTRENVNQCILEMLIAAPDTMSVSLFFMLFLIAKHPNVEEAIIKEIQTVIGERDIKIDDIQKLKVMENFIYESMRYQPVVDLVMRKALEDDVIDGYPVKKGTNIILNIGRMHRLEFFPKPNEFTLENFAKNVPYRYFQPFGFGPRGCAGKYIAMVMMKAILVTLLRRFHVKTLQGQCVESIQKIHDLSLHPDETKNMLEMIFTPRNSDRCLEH
Chain of Androgen receptor (Homo sapiens) (P10275 whole entry, looked up): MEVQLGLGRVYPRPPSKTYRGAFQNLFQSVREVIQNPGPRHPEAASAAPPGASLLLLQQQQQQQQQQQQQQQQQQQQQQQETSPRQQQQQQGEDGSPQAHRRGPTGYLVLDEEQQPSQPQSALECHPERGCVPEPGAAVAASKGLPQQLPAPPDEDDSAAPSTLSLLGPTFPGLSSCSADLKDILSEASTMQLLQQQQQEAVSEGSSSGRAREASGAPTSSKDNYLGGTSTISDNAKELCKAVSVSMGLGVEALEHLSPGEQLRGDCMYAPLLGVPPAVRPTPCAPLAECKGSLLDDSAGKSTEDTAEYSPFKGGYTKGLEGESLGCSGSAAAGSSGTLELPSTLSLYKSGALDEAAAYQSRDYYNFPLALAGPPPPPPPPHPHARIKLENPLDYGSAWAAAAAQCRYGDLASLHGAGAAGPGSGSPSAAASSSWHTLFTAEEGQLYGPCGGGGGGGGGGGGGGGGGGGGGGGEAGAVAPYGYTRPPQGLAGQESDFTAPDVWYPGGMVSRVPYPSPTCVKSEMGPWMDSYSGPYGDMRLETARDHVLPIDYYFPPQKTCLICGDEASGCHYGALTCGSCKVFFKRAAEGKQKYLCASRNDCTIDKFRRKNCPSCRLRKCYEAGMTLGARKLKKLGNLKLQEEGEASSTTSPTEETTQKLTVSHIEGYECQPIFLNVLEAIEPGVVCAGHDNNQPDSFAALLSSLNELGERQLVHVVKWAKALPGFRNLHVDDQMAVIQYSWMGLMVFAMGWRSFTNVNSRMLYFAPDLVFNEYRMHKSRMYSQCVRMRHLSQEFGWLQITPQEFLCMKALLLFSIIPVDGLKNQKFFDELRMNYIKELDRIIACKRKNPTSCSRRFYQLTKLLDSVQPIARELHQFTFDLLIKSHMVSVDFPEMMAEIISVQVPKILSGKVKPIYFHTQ
Chain of Estrogen receptor (Homo sapiens) (P03372 whole entry, looked up): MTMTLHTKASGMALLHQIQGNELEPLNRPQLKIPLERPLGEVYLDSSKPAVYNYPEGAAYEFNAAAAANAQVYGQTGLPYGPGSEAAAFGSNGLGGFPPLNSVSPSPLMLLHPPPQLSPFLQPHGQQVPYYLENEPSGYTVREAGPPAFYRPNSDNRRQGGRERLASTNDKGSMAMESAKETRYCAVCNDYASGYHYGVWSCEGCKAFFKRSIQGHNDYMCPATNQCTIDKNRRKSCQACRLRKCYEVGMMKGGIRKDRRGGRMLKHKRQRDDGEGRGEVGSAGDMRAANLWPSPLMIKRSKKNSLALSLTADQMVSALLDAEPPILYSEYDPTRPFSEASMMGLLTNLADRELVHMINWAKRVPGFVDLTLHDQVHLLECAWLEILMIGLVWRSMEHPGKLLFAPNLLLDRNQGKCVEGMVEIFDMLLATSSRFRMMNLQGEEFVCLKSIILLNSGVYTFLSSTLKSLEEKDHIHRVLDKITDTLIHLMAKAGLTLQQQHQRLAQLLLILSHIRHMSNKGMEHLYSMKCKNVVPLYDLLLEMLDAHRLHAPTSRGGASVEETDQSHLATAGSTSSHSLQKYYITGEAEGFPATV

| SMILES | Potency [1] | Potency [2] | Potency [3] | Potency [4] | Potency [5] | outcome [6] | Potency [7] | Potency [8] | Potency [9] | Potency [10] | Potency [11] | Potency [12] | Potency [13] | Potency [14] | Potency [15] | Potency [16] | Potency [17] | Potency [18] | Potency [19] | Potency [20] |
| --- | --- | --- | --- | --- | --- | --- | --- | --- | --- | --- | --- | --- | --- | --- | --- | --- | --- | --- | --- | --- |
| FC(F)(F)c1cccc(C2=CCN(CCc3ccc4ccccc4c3)CC2)c1 | inactive | inactive | inactive | inactive | inactive | inactive | inactive | inactive | inactive |  |  |  |  |  |  |  |  |  |  |  |
| O=C(O)COc1nc(Cl)c(Cl)cc1Cl | inactive |  | inactive |  | inactive | inactive |  | inactive | inactive | 57.4 µM (active) | inactive | inactive | inactive |  |  |  |  |  |  |  |
| Cc1cc(C(F)(C(F)(F)F)C(F)(F)F)ccc1NC(=O)c1cccc(I)c1C(=O)NC(C)(C)CS(C)(=O)=O | inactive | inactive | inactive | inactive | 21.8 µM (active) | inactive | inactive | inactive | inactive | 43.5 µM (active) | inactive |  | inactive | 30.8 µM (active) |  |  |  |  |  |  |
| C[C@@H]1CC[C@@]2(OC1)O[C@H]1[C@@H](O)[C@H]3[C@@H]4CC[C@H]5C[C@@H](O[C@@H]6O[C@H](CO)[C@H](O[C@@H]7O[C@H](CO)[C@@H](O)[C@H](O[C@@H]8OC[C@@H](O)[C@H](O)[C@H]8O)[C@H]7O[C@@H]7O[C@H](CO)[C@@H](O)[C@H](O[C@@H]8O[C@H](CO)[C@@H](O)[C@H](O)[C@H]8O)[C@H]7O)[C@H](O)[C@H]6O)[C@H](O)C[C@]5(C)[C@H]4CC[C@]3(C)[C@H]1[C@@H]2C |  | 2.32 µM (active) | 25.8 µM (active) | 2.05 µM (active) | 2.58 µM (active) | inactive | 10.4 µM (active) | 64.9 µM (active) | 9.16 µM (active) | 4.09 µM (active) | 41.3 µM [inconclusive] (active) |  |  | 2.05 µM (active) | 16.3 µM (active) | inactive | 8.17 µM (active) |  |  |  |
| [CH3][Hg][Cl] | 19.5 µM (active) | inactive | inactive | 0.861 µM (active) | 1.22 µM (active) |  | inactive | 34.3 µM (active) | 27.2 µM (active) |  |  | inactive |  |  |  | inactive | inactive |  |  |  |
| Nc1ccccc1C(=O)Oc1ccc2ccccc2c1 | inactive | inactive | inactive | inactive | inactive |  | inactive | inactive | inactive |  | inactive | 4.33 µM (active) |  |  |  |  | inactive | inactive |  |  |
| ClC1=C(Cl)[C@]2(Cl)[C@H]3[C@H]([C@H]4C=C[C@H]3C4)[C@@]1(Cl)C2(Cl)Cl | inactive | inactive | inactive |  | 68.6 µM (active) | inactive | inactive | inactive | inactive |  | inactive | 27.3 µM (active) | inactive | 61.1 µM (active) |  |  |  |  |  |  |
| CN(C)C1CSSSC1 | inactive | inactive | inactive | inactive | inactive | inactive | inactive | inactive | inactive |  | inactive | inactive | inactive | 21.7 µM (active) |  |  |  |  | inactive |  |
| O=c1[nH]c2ccccc2n1CCCN1CCC(n2c(=O)[nH]c3cc(Cl)ccc32)CC1 | inactive | inactive | inactive |  | 26.6 µM (active) |  |  | inactive | inactive |  |  |  |  | 23.7 µM (active) | 26.6 µM (active) |  |  |  |  |  |
| CC(C)OS(C)(=O)=O | inactive | inactive | inactive | inactive | inactive | inactive | inactive | inactive | inactive |  | inactive | inactive | inactive | inactive | inactive |  |  |  |  |  |
| COc1cc(C=O)cc2c1[C@H](COC(N)=O)[C@]1(OC(C)=O)ON2C[C@H]2[C@@H]1N2C(C)=O | 0.49 µM (active) |  |  | 0.864 µM (active) | 0.433 µM (active) | inactive |  |  | 3.44 µM (active) |  | inactive |  | 0.217 µM (active) | 0.0069 µM (active) | 0.0154 µM (active) |  |  |  |  |  |
| CC(C)(C)OO |  | inactive | inactive | inactive | inactive | inactive | inactive | inactive | inactive | inactive |  |  |  | inactive | inactive | inactive | inactive | inactive |  | inactive |
| CN(C)C(=S)[S-].CN(C)C(=S)[S-].[Cu+2] | 2.67 µM (active) | 2.99 µM (active) |  | 1.49 µM (active) |  |  | 6.7 µM (active) | 1.49 µM (active) | 1.49 µM (active) |  |  |  |  |  | 14.9 µM (active) |  |  |  |  |  |
| COP(=S)(OC)Oc1cc(Cl)c(Br)cc1Cl | inactive |  | inactive | inactive | 61.1 µM (active) | inactive |  | inactive | inactive | 61.1 µM (active) | 54.9 µM [inconclusive] (active) | inactive | inactive |  |  | inactive |  |  |  |  |
| NNC(=O)c1ccccc1 | inactive | inactive | inactive | inactive | inactive | inactive | inactive | inactive | inactive |  | inactive | 19.9 µM (active) | inactive | inactive | inactive |  |  |  |  |  |
